± gives the standard deviation of the averaged measurements.
Test system: E. coli BW25113 marRABp lux reporter
Assay: promoter activity interaction Z-score (Lux/OD deviation from empty-vector control); higher = stronger promoter induction by the compound
Procedure: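 E. coli BW25113 (wild type or ΔmarA/ΔsoxS/Δrob) carrying pTU175 luxCDABE promoter reporters was grown in LB in 384-well plates at 37°C with each of 94 compounds at 4 two-fold concentrations, in biological duplicates. Luminescence and OD600 were read every 30 min for 12 h and integrated as AUC over 8 h (0-8 h WT, 1-9 h mutants). Lux AUC was divided by OD AUC; the interaction score is the residual of a Huber robust fit of each promoter against the empty-vector control, then Z-transformed per promoter.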

Row | Structure (SMILES) | promoter activity interaction Z-score (0.062 µg/ml, genetic background: wild type) | promoter activity interaction Z-score (0.062 µg/ml, genetic background: ΔmarA) | promoter activity interaction Z-score (0.062 µg/ml, genetic background: Δrob) | promoter activity interaction Z-score (0.062 µg/ml, genetic background: ΔsoxS) | promoter activity interaction Z-score (0.12 µg/ml, genetic background: wild type) | promoter activity interaction Z-score (0.12 µg/ml, genetic background: ΔmarA) | promoter activity interaction Z-score (0.12 µg/ml, genetic background: Δrob) | promoter activity interaction Z-score (0.12 µg/ml, genetic background: ΔsoxS) | promoter activity interaction Z-score (0.25 µg/ml, genetic background: wild type) | promoter activity interaction Z-score (0.25 µg/ml, genetic background: ΔmarA) | promoter activity interaction Z-score (0.25 µg/ml, genetic background: Δrob) | promoter activity interaction Z-score (0.25 µg/ml, genetic background: ΔsoxS) | promoter activity interaction Z-score (0.49 µg/ml, genetic background: wild type) | promoter activity interaction Z-score (0.49 µg/ml, genetic background: ΔmarA) | promoter activity interaction Z-score (0.49 µg/ml, genetic background: Δrob) | promoter activity interaction Z-score (0.49 µg/ml, genetic background: ΔsoxS) | promoter activity interaction Z-score (1.3 µg/ml, genetic background: wild type) | promoter activity interaction Z-score (1.3 µg/ml, genetic background: ΔmarA) | promoter activity interaction Z-score (1.3 µg/ml, genetic background: Δrob) | promoter activity interaction Z-score (1.3 µg/ml, genetic background: ΔsoxS) | promoter activity interaction Z-score (2.5 µg/ml, genetic background: wild type) | promoter activity interaction Z-score (2.5 µg/ml, genetic background: ΔmarA) | promoter activity interaction Z-score (2.5 µg/ml, genetic background: Δrob) | promoter activity interaction Z-score (2.5 µg/ml, genetic background: ΔsoxS) | promoter activity interaction Z-score (5 µg/ml, genetic background: wild type) | promoter activity interaction Z-score (5 µg/ml, genetic background: ΔmarA) | promoter activity interaction Z-score (5 µg/ml, genetic background: Δrob) | promoter activity interaction Z-score (5 µg/ml, genetic background: ΔsoxS) | promoter activity interaction Z-score (10 µg/ml, genetic background: wild type) | promoter activity interaction Z-score (10 µg/ml, genetic background: ΔmarA) | promoter activity interaction Z-score (10 µg/ml, genetic background: Δrob) | promoter activity interaction Z-score (10 µg/ml, genetic background: ΔsoxS)
1 | CN(C)c1ccc(O)c2c1C[C@H]1C[C@H]3[C@H](N(C)C)C(O)=C(C(N)=O)C(=O)[C@@]3(O)C(O)=C1C2=O [Minocycline] | -0.0844 ± 0.21 | 0.0361 ± 0.21 | 0.129 ± 0.094 | -0.0813 ± 0.0076 | 0.341 ± 0.081 | 0.0649 ± 0.098 | 0.115 ± 0.4 | 0.221 ± 0.22 | 0.449 ± 0.55 | 0.264 ± 0.17 | 0.436 ± 0.19 | 0.173 ± 0.13 | 3.58 ± 0.53 | 3.1 ± 1.2 | 1.07 ± 0.62 | 2.67 ± 0.47 |  |  |  |  |  |  |  |  |  |  |  |  |  |  |  | 
2 | C/C=C/C/C=C/CCC(=O)[C@H]1O[C@H]1C(N)=O [Cerulenin] |  |  |  |  |  |  |  |  |  |  |  |  |  |  |  |  | -0.429 ± 0.45 | -0.469 ± 0.27 | -0.456 ± 0.13 | -0.416 ± 0.089 | -0.654 ± 0.29 | -0.403 ± 0.076 | -0.662 ± 0.091 | -0.444 ± 0.12 | -0.892 ± 0.19 | -0.779 ± 0.41 | -0.818 ± 0.011 | -0.796 ± 0.034 | -0.948 ± 0.37 | -0.377 ± 0.77 | -1.01 ± 0.028 | -0.994 ± 0.11
